Columns and labels:
Experiment in all cases: PBM binding z-score (relative to random genomic background probes); higher = stronger binding; sequences stand for … in GC…GCGATTGACAGCGTAGAATGAAGG
[1] = test system: FXR:RXRa (NR concentration 270 nM, RXRa partner concentration 90 nM)
How it was run: (§1)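 Regression normalization was applied to scanned fluorescence from custom Agilent 4×180K protein-binding microarrays. Before scanning, arrays were incubated 1 h with ligand-free nuclear receptor dimers, and binding was detected with antibodies against each partner (one per run). Binding z-scores use the random background probes as reference.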

[2] = test system: LXRa:RXRa (NR concentration 270 nM, RXRa partner concentration 90 nM)
How it was run: as §1

[3] = test system: LXRa homodimer (NR concentration 270 nM)
How it was run: as §1

[4] = test system: LXRb:RXRa (NR concentration 270 nM, RXRa partner concentration 90 nM)
How it was run: as §1

[5] = test system: LXRb homodimer (NR concentration 270 nM)
How it was run: as §1

[6] = test system: PPARa:RXRa (NR concentration 270 nM, RXRa partner concentration 90 nM)
How it was run: as §1

[7] = test system: PPARg:RXRa (NR concentration 180 nM, RXRa partner concentration 90 nM)
How it was run: as §1

[8] = test system: PPARg:RXRa 270nM:90nM, anti-RXR (NR concentration 270 nM, RXRa partner concentration 90 nM)
How it was run: as §1

[9] = test system: PPARg:RXRa 30nM:10nM, anti-RXR (NR concentration 30 nM, RXRa partner concentration 10 nM)
How it was run: as §1

[10] = test system: PPARg:RXRa 90nM:30nM, anti-RXR (NR concentration 90 nM, RXRa partner concentration 30 nM)
How it was run: as §1

[11] = test system: PPARg:RXRa DBDmut IVT, anti-RXR (DBD mutation: RXRa K156A/R161A, NR concentration 270 nM, RXRa partner concentration 90 nM)
How it was run: as §1

[12] = test system: PPARg:RXRa IVT, anti-PPARg (NR concentration 270 nM, RXRa partner concentration 90 nM)
How it was run: as §1

[13] = test system: PPARg DBDmut:RXRa IVT, anti-PPARg (DBD mutation: PPARg1 K132A/R137A, NR concentration 270 nM, RXRa partner concentration 90 nM)
How it was run: as §1

[14] = test system: PPARg DBDmut IVT, anti-PPARg (DBD mutation: PPARg1 K132A/R137A, NR concentration 270 nM)
How it was run: as §1

[15] = test system: PPARg homodimer (NR concentration 180 nM)
How it was run: as §1

[16] = test system: PXR:RXRa (NR concentration 270 nM, RXRa partner concentration 90 nM)
How it was run: as §1

[17] = test system: PXR homodimer (NR concentration 270 nM)
How it was run: as §1

[18] = test system: RARa:RXR (NR concentration 270 nM, RXRa partner concentration 90 nM)
How it was run: as §1

[19] = test system: RARa homodimer (NR concentration 270 nM)
How it was run: as §1

[20] = test system: RARb:RXRa (NR concentration 270 nM, RXRa partner concentration 90 nM)
How it was run: as §1

Sequence	PBM binding z-score [1]	PBM binding z-score [2]	PBM binding z-score [3]	PBM binding z-score [4]	PBM binding z-score [5]	PBM binding z-score [6]	PBM binding z-score [7]	PBM binding z-score [8]	PBM binding z-score [9]	PBM binding z-score [10]	PBM binding z-score [11]	PBM binding z-score [12]	PBM binding z-score [13]	PBM binding z-score [14]	PBM binding z-score [15]	PBM binding z-score [16]	PBM binding z-score [17]	PBM binding z-score [18]	PBM binding z-score [19]	PBM binding z-score [20]
TCGAGTATGTTAGTCGGGGCATTCAGCCAACATA	-0.336	-0.354	-0.761	0.103	-0.713	-0.0801	-0.372	0.0519	0.966	0.691	0.962	0.119	-0.528	-0.979	-0.491	-0.224	-0.529	-0.247	-0.841	0.204
TCTATTAGTTGAATAGGGCAACCGAAACAGCGGA	0.393	0.654	-0.213	0.664	0.0451	1.16	0.438	1.92	3.61	2.81	2.01	1.19	0.574	0.929	0.658	0.411	0.0472	0.67	0.29	1.13
GCATATAGGTAATACATGGTGAAAGTCCGATTGT	-0.0336	0.0177	0.188	-0.279	-0.173	0.369	0.96	0.694	0.313	0.476	3.87	2.35	0.904	0.833	0.511	0.00943	0.145	0.174	0.397	-0.202
TAGACTAGGTCATGCGGGCCAGTATAGTGTCGGC	3.22	2.34	0.304	1.15	0.173	3.96	5.48	4.65	2.34	3.95	5.86	6.59	1.88	2.4	0.793	1.06	-0.131	1.67	-0.228	3.55
TAGCCTAGGTCATTGAGGGGCCAGTATAGAAAGC	4.54	3.48	0.272	2.84	1.08	3.67	2.08	2.48	0.353	1.49	1.9	2.84	0.198	0.125	2.84	2.36	-0.0238	3.39	-0.506	3.93
AATACAGGGTCATCGTAGGCCAAAGTACGCACAG	7.45	6.92	3.34	5.36	1.6	6.04	6.83	5.96	2.67	4.78	2.81	4.06	3.81	2.62	3.47	5.59	1.03	5.27	1.3	4.29
AGTCAAAGTTCAGGGCGAGGTAACGTAAAGCACG	4.49	4.03	1.39	2.27	0.321	3.75	5.2	5.24	1.76	4.08	0.0616	2.24	-0.0376	0.418	2.91	3.19	1.1	2.93	1.23	4.49
AGCTCTAGGTAAAGTTCAGTGAAAGATCGATAGA	0.591	1.3	0.886	0.579	-0.0933	1.83	1.55	2.93	0.866	2.37	2.67	1.47	0.472	0.107	0.759	1.27	1.19	0.896	0.442	2.67
TCTTGTAGATCAAGCAGATTAAGAAAGCCTGAGT	0.096	-0.059	-0.156	0.0422	-0.403	0.442	-0.257	1.19	2.63	2.02	1.46	0.135	-0.162	0.384	-0.288	0.232	-0.000804	0.536	-0.326	-0.301
TCTTGTAGATCAACAGGAGGTTAAGAGAGATCGA	-0.193	1.14	-0.121	0.527	-0.544	1.3	0.126	1.38	2.38	1.73	1.53	0.53	0.135	-0.105	-0.206	0.838	-0.445	0.613	-0.275	0.493
TGAATGAGGTTAAAGATAAGGGAACGTGGCGTCG	2.65	2.28	0.104	1.5	0.393	3.54	2.88	3.98	1.97	3.5	2.35	2.62	1.71	0.597	0.427	1.37	0.106	2.09	-0.181	2.04
CAAACTACGTCAAGGTCAAAGTCGGTTTGTGCCA	4.66	4.23	2.86	3.54	1.01	4.35	1.43	2.55	0.626	1.7	0.822	1.93	0.681	0.932	2.33	4.63	2.94	4.28	0.409	4.04
AGAACGAGGGCAATCAGTTGATAGCACGGGTGGC	0.397	0.342	-0.0973	0.0776	0.0962	1.68	1.44	1.15	0.168	0.658	3.4	3.01	0.487	-0.148	-0.207	1.03	1.55	0.384	-0.0136	2.09

Source: the supplement of paper PMC6555819
